Compounds with a hit are over-represented: about 0.82% of the library has one in this group of screens.
RTF Ca sens inh = cardiac RTF calcium sensitivity inhibitors, primary screen, biochemical, IANBD-TnC fluorescence, EC70 calcium. IANBD-labeled cardiac RTF, Ca2+ fluorescence. inhibition, % at 7.15 µM. 340,000 tested, 0.12% active;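 active = inhibition above the mean inhibition of all tested compounds plus 3 SD, cut at about 17% in these data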;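 note: assay run at fixed EC70 calcium of 1.6 mM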
LANA DNA inh = inhibitors of KSHV C-LANA binding to DNA, primary screen, biochemical, fluorescence polarization, FAM-LBS DNA, MBP-C-LANA, single point. 340,000 tested, 0.078% active. inhibition, % at 9 µM. Kaposi's sarcoma herpesvirus LANA C-terminal domain (residues 932-1162) DNA binding;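 active = highest replicate inhibition at or above 60% at 9 µM, even if other replicates fall short; inactive = all replicates below 60% inhibition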;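 note: 0% = neutral control wells and 100% = 4 µM acridine orange control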
Keap1 Nrf2 FP = Keap1-Nrf2 protein-protein interaction inhibitors, primary screen, biochemical, fluorescence polarization, single point; Kelch-like ECH-associated protein 1 (Homo sapiens), Q14145; Keap1 Kelch-Nrf2 peptide fluorescence polarization, 1536-well; inhibition, % at 9.4 µM; 340,000 tested, 0.15% active; in the data active = inhibition above about 12%;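 note: human Keap1 Kelch domain with fluorescein labeled Nrf2 9mer peptide probe; 0% = neutral control wells and 100% = peptide positive control; higher means more block of Keap1 binding to Nrf2 peptide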
eLon inh = inhibitors of E. coli Lon protease, primary screen, biochemical, fluorescence polarization | purified E. coli Lon protease | 360,000 tested, 0.42% active | inhibition, % at 7.94 µM | AID 602123, 2011; in the data active = inhibition above about 13%, passing the limit was not always enough;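 note: 0% = enzyme with probe and DMSO and 100% = no enzyme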
RTF Ca sens act = cardiac RTF calcium sensitivity activators, primary screen, biochemical, IANBD-TnC fluorescence, EC20 calcium; 340,000 tested, 0.24% active; activation, % at 7.2 µM; IANBD-labeled TnC RTF fluorescence at EC20 calcium; 0% EC20 calcium, 100% full calcium;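 active = activation above the mean over all tested compounds plus 3 SD, cut at about 30% in these data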;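 note: rise in fluorescence read as greater calcium sensitivity of cardiac thin filaments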
RTF inh confirm = cardiac RTF calcium sensitivity inhibitors, confirmation, biochemical, fluorescence readout | shares compounds with RTF Ca sens inh | reconstituted cardiac thin filaments | inhibition, % at 7.15 µM | 360 tested, 8% active | AID 504635, 2011; in the data active = inhibition above about 18%
Starred values were filed as active, the others as inactive; i = inactive; . = not tested or not shown; + = active, no number.

SMILES | RTF Ca sens inh | LANA DNA inh | Keap1 Nrf2 FP | eLon inh | RTF Ca sens act | others
Cc1cc(O)ccc1C1(c2ccc(O)cc2C)OC(=O)c2ccccc21 | -6 | 1 | 5 | -11 | -6
CCn1nc([N+](=O)[O-])c(C(C#N)c2nc3cc(C(F)(F)F)ccc3s2)c(Cl)c1=O (stereo not given) | 19* | 3 | -1 | 1 | -11 | RTF inh confirm=2
O=[N+]([O-])c1nn(-c2ccc3c(c2)OCCO3)n(O)c1=NCCC1=CCCCC1 | 18* | -1 | 1 | 2 | -2 | RTF inh confirm=2
O=C(N/N=C/c1cn(Cc2cccc(F)c2)c2ccccc12)c1cc(O)cc(O)c1 | 21* | 19 | 0 | -1 | -15 | RTF inh confirm=6
CC1(C(=O)Nc2cccc3cccnc23)CCN1C(=O)Cc1ccc(Cl)cc1Cl (stereo not given) | . | . | . | 10 | .
Cc1ccccc1NC(=O)c1sc(NC(=O)COc2ccccc2)c(C#N)c1C | 18* | 2 | -3 | 0 | -1 | RTF inh confirm=-3
CCCCOC(=O)C(C#N)c1nc2ccccc2nc1N1CCOCC1 (stereo not given) | -3 | 3 | -8 | -9 | -2
COc1ccc(-c2csc(NC(=O)CSc3nc(C)nc4sc(C(=O)O)c(C)c34)n2)cc1 | 3 | 103* | 2 | 0 | 0
COc1cccc(/C=N/Nc2nc3ccccc3n3cnnc23)c1O | 23* | 1 | -2 | -299 | -15 | RTF inh confirm=40*
Nc1c(C(=O)C2CC2)sc2nc(-c3cccs3)cc(C(F)(F)F)c12 | -36 | -15 | -39 | -222 | 46*
CCCCC[C@@H](C)N1C[C@@H](COCc2ccccc2)Oc2cc(N3CCC[C@@H]3COC)ccc2S1(=O)=O | . | . | . | -10 | .
CCOc1ncccc1C(=O)NCc1ccc(OC)c(OC)c1 | 0 | -1 | -4 | -7 | -5
O=C1C(Cl)=C(Nc2ccccc2)C(=O)c2ccccc21 | -5 | 2 | 3 | -1 | -11
CCOC(=O)c1ccccc1-n1nnnc1C | 7 | -1 | -3 | 3 | 124*
O=C(C1CC1)N1CCc2cc(Br)cc(S(=O)(=O)NCc3ccco3)c21 | 17* | 2 | -13 | 1 | -5 | RTF inh confirm=-4
O=C1Nc2ccccc2N=C(c2ccc3c(c2)OCO3)C1N(C(=O)c1ccc2ccccc2c1)C1CC1 (stereo not given) | . | . | . | -2 | .
CCOc1ccc(C2OC34CCCCC3C(C#N)(C#N)C2(C#N)C(=N)O4)cc1OC (stereo not given) | -35 | 42 | 19* | 34* | 29
Cc1ccc(C2CC(c3ccc(NS(C)(=O)=O)cc3)=NN2C(=O)c2ccco2)cc1 (stereo not given) | 20* | 0 | -3 | -1 | 4 | RTF inh confirm=-3
Nc1nc2ncccc2cc1C(=O)NC1CCCCC1 | . | . | . | 4 | .
CC(=O)Nc1cccc(NC(=O)c2cccc(-c3ccc(O)cc3)c2)c1 | -10 | 0 | -5 | -4 | 7
COc1ccc2c3c(ccc2c1)C(=O)/C(=C/O)CC3 | -6 | -3 | -10 | -24 | 1
CCCc1c(O)nc(SC2CC(=O)N(c3ccc(OC)cc3)C2=O)[nH]c1=O (stereo not given) | 17* | -5 | -4 | 2 | -1 | RTF inh confirm=-2
CCCc1nc2cc(C)c(Br)c(C)n2c1Cc1ccc(OC)cc1C | . | . | . | 2 | .
CC(=O)c1ccc(NC(=O)c2noc(C(C)C)c2[N+](=O)[O-])cc1 | 188* | -1 | -5 | 2 | -6 | RTF inh confirm=-3
COc1ccc2c(n1)Sc1nc3ccccc3nc1N2 | -59 | 2 | -6 | -184 | 30*
SMILES | RTF Ca sens inh | LANA DNA inh | Keap1 Nrf2 FP | eLon inh | RTF Ca sens act | others
CN(C)S(=O)(=O)c1ccc(NC(=O)N2CCN(c3ccccc3Cl)CC2)cc1 | 19* | -1 | 1 | 1 | -6 | RTF inh confirm=-3
Oc1cccc(/C=N/NC(=S)Nc2cccnc2)c1O | -7 | 0 | -3 | 0 | -4
Cc1nnc(SCC(=O)Nc2ccc(C(N)=O)cc2)n1-c1ccccc1 | -15 | 0 | 0 | -7 | -4
COc1ccc(S(=O)(=O)n2ccc(-c3ccc(OCCN(C)c4ccccn4)cc3)n2)cc1 | 17* | -1 | -2 | 1 | -2 | RTF inh confirm=-2
O=S1(=O)CC(N2CCCCC2)CN1C1CCCCC1 (stereo not given) | . | . | . | -5 | .
Cc1c(CCOC(=O)C23CC4CC(CC(C)(C4)C2)C3)sc[n+]1CC(=O)c1ccccc1 | 19* | 0 | -5 | -9 | 3 | RTF inh confirm=-6
Cc1ccc(NC(=O)COC(=O)/C=C/c2cccc(Cl)c2)cc1S(=O)(=O)N1CCOCC1 | 22* | -2 | 0 | -3 | 1 | RTF inh confirm=-6
CCC(Sc1nc2ccccc2s1)C(=O)Nc1nnc(C)s1 (stereo not given) | -6 | -1 | -6 | 6 | 0
COc1cc(OC)cc(C2=Cc3ccccc3C(CC(=O)c3ccco3)N2c2ccc(-c3cncnc3)cc2)c1 (stereo not given) | . | . | . | -3 | .
COCCCN1C(=O)c2ccc(C(=O)Nc3ccccc3OC)cc2C1=O | 0 | 1 | -3 | 8 | -4
Cc1ccc(CSc2nnc(SCC(=O)N/N=C/c3c[nH]c4ccccc34)s2)cc1 | 23* | -1 | 0 | 1 | -7 | RTF inh confirm=3
COc1cccc(-c2cnc(C(O)c3ccc(C(C)(C)C)cc3)[nH]2)c1 (stereo not given) | . | . | . | -17 | .
Nc1nc(-c2ccccc2)c(N=Nc2ccccc2Cl)s1 | 22* | 3 | -2 | -76 | 6 | RTF inh confirm=0
CN(C)c1ccc(NC(=O)CSc2nc3c(c(=O)[nH]2)CCCC3)cc1 | -11 | 1 | -2 | -9 | 3
COCCCN(C(=O)CSCC(=O)Nc1ccc(C)cc1)c1c(N)n(Cc2ccccc2)c(=O)[nH]c1=O | -5 | 0 | -6 | -5 | 0
COc1ccc(-[n+]2c(C)cc(/C=C3\Sc4ccccc4N3C)cc2C)cc1 | -55 | -11 | -19 | -185 | 44*
O=C(C1CCCCN1S(=O)(=O)c1ccccc1[N+](=O)[O-])N1CCOCC1 (stereo not given) | 18* | 1 | 2 | 9 | 5 | RTF inh confirm=-1
CCOC(=O)c1ccc(N2N=C(C)/C(=C/C=C/c3ccco3)C2=O)cc1 | -5 | -1 | -6 | -5 | 2
O=C1CCCc2c1cnc1ncnn21 | 18* | 0 | 0 | -4 | -6 | RTF inh confirm=-3
CCOC(=O)C1=C(C)N(Cc2ccc(C(=O)O)cc2)C(=O)NC1c1ccc([N+](=O)[O-])cc1 (stereo not given) | 18* | 1 | -5 | -1 | 6 | RTF inh confirm=-2
